Laboratory results from PubChem BioAssay (Tox21).
Records with an inconclusive call do not appear. Calls of active or inactive are those of the source. Unless noted, calls come from the whole dose curve; as a rule, active = well fitted curve in the direction sought with a large enough effect in the repeat runs; inconclusive = weak or mixed curves; inactive = no such curve, though single readings can be large; an effect the other way counts as inactive or inconclusive.

Legend:
[1] = qHTS assay to identify small molecule antagonists of the vitamin D receptor (VDR) signaling pathway - cell viability counter screen (AID 743225); note: nearly all actives have a fitted effect of over 50% in size; note: potency is the fitted concentration of half-maximal effect; for viability change, negative = cytotoxic: % is set by controls: 0 for no effect and ±100 for the full control effect
How it was run: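 Cytotoxicity counter screen read by CellTiter-Glo luminescence (30 min, room temperature) in the same wells as the VDR-bla antagonist readout. HEK 293T VDR-UAS-bla cells had 16 h at 37C with compound and 3 nM (final) 1-alpha,25-dihydroxyvitamin D3, then 2 h with FRET substrate.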

[2] = qHTS assay to identify small molecule agonists of the endoplasmic reticulum stress response signaling pathway (AID 1159516; active = well fitted activation curve with a large enough effect in the signal ratio in the repeat runs, not every such curve was filed as active; the % refers to the signal ratio; note: potency is the fitted concentration of half-maximal effect; for activation: % is set by controls: 0 for no effect and ±100 for the full control effect)
How it was run: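 Reporter HeLa cells (ESRE-beta-lactamase) underwent 5 hr compound incubation at 37 C and 5% CO2 in quantitative HTS format. Detection followed 2 hr of FRET substrate loading at room temperature.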

[3] = qHTS assay to identify small molecule agonists of the endoplasmic reticulum stress response signaling pathway - cell viability counter screen (AID 1159517; calls by dose curve; note: nearly all actives have a fitted effect of over 50% in size; note: potency is the fitted concentration of half-maximal effect;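 for activity change, negative = cytotoxicity: HeLa cells carrying an ER stress response element beta-lactamase reporter; series mostly up to about 61 µM; % is set by controls: 0 for no effect and ±100 for the full control effect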)
How it was run: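 HeLa cells carrying an ESRE-driven beta-lactamase reporter receive compound for 5 hr at 37 C. Cell viability is then gauged with CellTiter-Glo by luminescence, 30 min at room temperature.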

[4] = qHTS assay to identify small molecule antagonists of the retinoid-related orphan receptor gamma (ROR-gamma) signaling pathway - cell viability counter screen (AID 1159520); note: nearly all actives have a fitted effect of over 50% in size; note: potency is the fitted concentration of half-maximal effect
How it was run: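 Cytotoxicity was read from cellular ATP (CellTiter-Glo luminescence) after 16 hr at 37 C with 1 uM doxycycline induction. The inducer was added 2 hr after compound transfer to Tet-on ROR gamma CHO cells.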

[5] = qHTS assay to identify small molecule agonists of the RXR signaling pathway - cell viability counter screen (AID 1159529); note: nearly all actives have a fitted effect of over 50% in size; note: potency is the fitted concentration of half-maximal effect
How it was run: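 CellTiter-Glo luminescence gave viability in the wells also read for beta-lactamase. Cells (RXR-alpha-UAS-bla HEK 293T, 2% charcoal-stripped FBS medium) had 5 hr plating, then 16 hr compound exposure at 37 C; tetraoctyl ammonium bromide served as positive control.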

[6] = qHTS assay to identify small molecule agonists of the vitamin D receptor (VDR) signaling pathway - cell viability counter screen (AID 743224); note: nearly all actives have a fitted effect of over 50% in size; note: potency is the fitted concentration of half-maximal effect
How it was run: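 Here cell health was gauged by luminescent ATP detection (CellTiter-Glo, 30 min RT) in VDR-bla cells that had been incubated with test compounds for 16 h at 37C and 5% CO2.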

[7] = target: Nuclear receptor ROR-gamma (Homo sapiens) (UniProt P51449); assay: qHTS assay to identify small molecule antagonists of the retinoid-related orphan receptor gamma (ROR-gamma) signaling pathway (AID 1159521; note: nearly all actives have a fitted effect of over 50% in size; note: potency is the fitted concentration of half-maximal effect)
How it was run: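 Antagonist read-out: drop in luminescence (ONE-Glo) from an RORE-LUC reporter in CHO cells with doxycycline-inducible ROR-gamma; 2 hr compound pretreatment, 1 uM doxycycline, 16 hr incubation at 37 C.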

[8] = qHTS assay to identify small molecule agonists of the AP-1 signaling pathway - cell viability counter screen (AID 1159525; calls by dose curve; note: nearly all actives have a fitted effect of over 55% in size; note: potency is the fitted concentration of half-maximal effect)
How it was run: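 Luminescent ATP readout (Cell Titer Glo, 30 min RT), normalised to DMSO and tetra n-octyl ammonium bromide controls. Cells were ME-180 AP-1-bla in 0.5% dialyzed FBS Opti-MEM, with a 5 h, 37 °C compound exposure.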

[9] = qHTS assay to identify small molecule agonists of the AP-1 signaling pathway (AID 1159526; calls by dose curve; note: % is set by controls: 0 for no effect and ±100 for the full control effect)
[10] = target: Retinoic acid receptor RXR-alpha (Homo sapiens) (UniProt P19793); assay: qHTS assay to identify small molecule agonists of the RXR signaling pathway (AID 1159527; calls by dose curve; note: % is set by controls: 0 for no effect and ±100 for the full control effect; nearly all actives have a fitted effect of over 35% in size)
How it was run: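 Agonist-mode beta-lactamase reporter assay: HEK 293T RXR-alpha-UAS-bla cells treated 16 hr at 37 C with compounds, 9-cis retinoic acid as positive control. LiveBLAzer FRET substrate, 405 nm excitation, 460/530 nm emission.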

Chain of Retinoic acid receptor RXR-alpha (Homo sapiens) (P19793 whole entry, looked up): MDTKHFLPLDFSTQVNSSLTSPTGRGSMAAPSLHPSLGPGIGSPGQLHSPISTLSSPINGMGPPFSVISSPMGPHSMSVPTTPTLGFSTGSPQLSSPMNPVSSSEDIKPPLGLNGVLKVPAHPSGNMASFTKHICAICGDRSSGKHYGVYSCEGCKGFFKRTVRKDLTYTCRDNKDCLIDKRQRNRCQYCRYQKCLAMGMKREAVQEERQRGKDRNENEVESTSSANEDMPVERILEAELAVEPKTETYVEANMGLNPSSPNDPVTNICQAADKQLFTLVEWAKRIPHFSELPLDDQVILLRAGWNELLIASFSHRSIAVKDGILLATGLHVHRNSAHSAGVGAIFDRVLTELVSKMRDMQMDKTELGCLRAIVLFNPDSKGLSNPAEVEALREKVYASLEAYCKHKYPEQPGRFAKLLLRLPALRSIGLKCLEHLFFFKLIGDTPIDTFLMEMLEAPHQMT

CC(CN(C)C)CN1c2ccccc2CCc2ccccc21 (configuration not stated)
inactive: Potency [1] | Potency [2] | Potency [3] | Potency [4]
active: Potency [5] 9.52 µM

COC(=O)CC(C)CCC=C(C)C (configuration not stated)
inactive: Potency [6] | Potency [1] | Potency [2] | Potency [3] | Potency [4] | Potency [7] | Potency [8] | Potency [5]

N[C@@H](CSSC[C@H](N)C(=O)O)C(=O)O
inactive: viability change, negative = cytotoxic [1] 6.19% [at 0.628 µM] | activation [2] -7.2% [at 0.628 µM] | activity change, negative = cytotoxicity [3] 2.61% [at 0.628 µM] | activity, negative = cytotoxicity [4] 0.408% [at 0.349 µM] | activity change, negative = inhibition [7] -16.9% [at 0.35 µM] | viability change, negative = cytotoxic [8] 3.93% [at 0.29 µM] | activity change, negative = cytotoxicity [5] -20.1% [at 0.29 µM]

ClC/C=C\CCl
inactive: Potency [6] | Potency [1] | Potency [2] | Potency [3] | Potency [4] | Potency [9] | Potency [10] | Potency [5]

CCN(CC)CCCN(c1ccccc1)C1Cc2ccccc2C1
inactive: Potency [2] | Potency [3] | Potency [4] | Potency [8]

CCO[Si](CCCSSSSCCC[Si](OCC)(OCC)OCC)(OCC)OCC
active: Potency [8] 24.6 µM | Potency [5] 21.9 µM
inactive: Potency [2] | Potency [3] | Potency [4]

CCNc1nc(NC(C)CC)nc(OC)n1 (configuration not stated)
inactive: Potency [1] | Potency [2] | Potency [3] | Potency [4] | Potency [8] | Potency [9] | Potency [10] | Potency [5]

Cc1ccc2ccc3cccc4ccc1c2c34
inactive: Potency [6] | Potency [2] | Potency [3] | Potency [4] | Potency [8] | Potency [9]

CCCCOc1ccc(C(=O)CCN2CCCCC2)cc1
active: Potency [4] 26.6 µM
inactive: Potency [1] | Potency [2] | Potency [3] | Potency [8] | Potency [9]

C=CC(C)(CCC=C(C)C)OC(=O)/C=C/c1ccccc1 (configuration not stated)
active: Potency [6] 38.9 µM
inactive: Potency [2] | Potency [3] | Potency [7]

NC1(c2ccc(-c3nc4ccn5c(=O)[nH]nc5c4cc3-c3ccccc3)cc2)CCC1
active: Potency [1] 21.3 µM | Potency [4] 29.8 µM | Potency [7] 0.596 µM | Potency [5] 21.3 µM
inactive: Potency [2] | Potency [3]

O=C(c1ccccc1)c1cc(Cl)ccc1O
inactive: Potency [6] | Potency [1] | Potency [2] | Potency [3] | Potency [4] | Potency [7] | Potency [10]

O=S(=O)(O)CCCN1CCOCC1
inactive: Potency [6] | Potency [1] | Potency [2] | Potency [3] | Potency [4] | Potency [9] | Potency [10] | Potency [5]

NC(=O)C(=O)N/N=C/c1ccc([N+](=O)[O-])o1
inactive: Potency [6] | Potency [1] | Potency [2] | Potency [3] | Potency [7] | Potency [5]

NC(=O)c1ccccc1N
inactive: Potency [6] | Potency [1] | Potency [2] | Potency [3] | Potency [7] | Potency [9] | Potency [10] | Potency [5]

CCCN(CCc1cccs1)[C@H]1CCc2c(O)cccc2C1
inactive: Potency [6] | Potency [1] | Potency [2] | Potency [3] | Potency [4] | Potency [7] | Potency [10]

CCC(C)(C)c1cc(O)c(C(C)(C)CC)cc1O
inactive: Potency [1] | Potency [3] | Potency [8] | Potency [9] | Potency [10]
active: Potency [2] 3.89 µM | Potency [7] 24.3 µM

COc1cccc(CCc2ccccc2OCC(CN(C)C)OC(=O)CCC(=O)O)c1 (configuration not stated)
inactive: Potency [6] | Potency [1] | Potency [2] | Potency [3] | Potency [4] | Potency [8] | Potency [9] | Potency [5]
active: Potency [7] 7.5 µM

C/C=C/C=N/NC(=O)c1ccncc1
inactive: Potency [1] | Potency [2] | Potency [3] | Potency [4] | Potency [7] | Potency [8] | Potency [5]

Cc1cn[nH]c1
inactive: Potency [6] | Potency [1] | Potency [2] | Potency [3] | Potency [4] | Potency [8] | Potency [9] | Potency [10] | Potency [5]

CC(C)N=C(N)/N=C(\N)Nc1ccc(Cl)cc1
inactive: Potency [6] | Potency [1] | Potency [2] | Potency [3] | Potency [4] | Potency [9] | Potency [5]

O=C(O)Cc1ccc(OCCNC[C@H](O)c2ccccc2)cc1
inactive: Potency [1] | Potency [2] | Potency [3] | Potency [7] | Potency [8] | Potency [5]

CCCCCCCC/C=C\CCCCCCCC(=O)N(C)CC(=O)O
inactive: Potency [2] | Potency [7]
active: Potency [6] 49 µM | Potency [3] 54.9 µM | Potency [8] 30.9 µM

CCCCCCCCCCCCCCCC
inactive: Potency [6] | Potency [1] | Potency [2] | Potency [3] | Potency [4] | Potency [9] | Potency [5]

CC1CCCCN1CCCOC(=O)c1ccc(OC2CCCCC2)cc1 (configuration not stated)
active: Potency [7] 11.9 µM
inactive: Potency [6] | Potency [2] | Potency [3] | Potency [4] | Potency [8]

CN(C)c1ccc(N=Nc2ccccc2C(=O)O)cc1
active: Potency [4] 13.7 µM | Potency [7] 12.2 µM
inactive: Potency [6] | Potency [1] | Potency [2] | Potency [3]
